# Inconclusive results are not listed. A call without a number means that no potency is given here. Active and inactive are the calls of the source. Calls follow the shape of the dose curve; as a rule, active = well fitted cell-killing curve with a large enough effect; inconclusive = small, poorly fitted or top-dose-only effect, or effect the other way; inactive = no such curve, though single readings can be large or run the other way.
# Experiment: Viability qHTS for spleen associated tyrosine kinase inhibitor (SYKi) naive MV4-11 cells (AID 1963823); also: nearly all actives have a fitted effect of over 40% in size
# Settings: MV4-11 AML viability, CellTiter-Glo luminescence, 72 h; series mostly up to 45 µM
# Method in brief: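 Compounds were dispensed acoustically onto plates, MV4-11 cells (SYKi-naive) added at 500 per well, and plates incubated 72 hr at 37 C. CellTiter-Glo was added and luminescence measured after 10 min.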
# Potency is read from the fitted curve at half-maximal effect.
Compound,Potency,viability (% of control)
O=C(CCCCl)c1ccc(F)cc1,inactive,
COc1ccccc1N1CCNCC1,inactive,
CC(C)(C)NCC(O)c1cc(Cl)c(N)c(Cl)c1 (configuration not stated),inactive,
O=C1c2ccccc2C(=O)c2ccccc21,inactive,
CC1OC(C)OC(C)O1 (configuration not stated),inactive,
CCNc1nc(Cl)nc(NCC)n1,inactive,
c1ccc2c(c1)sc1ccccc12,inactive,
CN[C@@H](C)[C@H](O)c1ccccc1,inactive,
C[C@@H](C1CC[C@@]2(O)C3=CC(=O)[C@@H]4C[C@@H](O)[C@@H](O)C[C@]4(C)[C@H]3CC[C@]12C)[C@H](O)CCC(C)(C)O (some centres not stated),inactive,
CCN(Cc1ccc(Cl)nc1)/C(=C/[N+](=O)[O-])NC,inactive,
CN(C)[C@@H]1C(=O)C(C(N)=O)=C(O)[C@@]2(O)C(=O)C3=C(O)c4c(O)cccc4[C@@](C)(O)[C@H]3[C@H](O)[C@@H]12,inactive,
CC[N+](CC)(CC)CC,inactive,
CC(C)(C)NCC(O)c1ccccc1Cl (configuration not stated),inactive,
NP(N)(=O)NC(=O)c1ccc(F)cc1,inactive,
CCOC(=O)NC(C)(C)Cc1ccc(Cl)cc1,inactive,
COP(=S)(OC)Oc1cc(Cl)c(Cl)cc1Cl,inactive,
NCC(CC(=O)O)c1ccc(Cl)cc1 (configuration not stated),,90.7% [at 0.588 µM] (inactive)
CCCN(CCC)c1c([N+](=O)[O-])cc(S(N)(=O)=O)cc1[N+](=O)[O-],21.7 µM (active),
CCC1(C2=NCCN2)Cc2ccccc2O1 (configuration not stated),inactive,
CCc1ccc(C2CCNCC2)cc1,inactive,
CC(Cc1ccc(O)cc1)NCC(O)c1cc(O)cc(O)c1 (configuration not stated),inactive,
C1CN2CCC1CC2,inactive,

# Reference: PubChem BioAssay (NCATS)
